Inconclusive results are not listed. Calls of active or inactive are those of the source. Calls come from the whole dose curve; as a rule, active = well fitted curve in the direction sought with a large enough effect in the repeat runs; inconclusive = weak or mixed curves; inactive = no such curve, though single readings can be large; an effect the other way counts as inactive or inconclusive.
Tests used:
[1] = qHTS RealTime-Glo MT Cell Viability Assay in HEK293 cells - 32 hour (AID 1224868); note: top concentration of the series differs between compounds; nearly all actives have a fitted effect of over 50% in size
In short: (§1)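 Cells + reagent dispensed (600 cells/well, HEK293) → 5 h at 37 C/5% CO2 → 23 nL compound in DMSO pinned → 40 h at 37 C → luminescence read at 0, 8, 16, 24, 32, 40 h.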

[2] = A CellTox Green Cytotoxicity Assay to monitor cytotoxicity in HEK293 cells - 0 hour (AID 1224869); note: nearly all actives have a fitted effect of over 50% in size
In short: (§2)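 HEK293 cells, 600/well, were preincubated 5 hours and then exposed to compounds at 37 C for up to 40 hours. A cell-impermeant cyanine dye staining dead-cell DNA was read by fluorescence at 0, 8, 16, 24, 32 and 40 h time points.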

[3] = qHTS RealTime-Glo MT Cell Viability Assay in HepG2 cells - 40 hour (AID 1224870); note: nearly all actives have a fitted effect of over 50% in size
In short: (§3)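 Real-time viability: cells seeded at 600 per well together with NanoLuc and cell-permeant prosubstrate, compounds added after 5 h incubation. Luminescence tracked at 0, 8, 16, 24, 32 and 40 h of exposure.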

[4] = A CellTox Green Cytotoxicity Assay to monitor cytotoxicity in HEK293 cells - 40 hour (AID 1224871); note: nearly all actives have a fitted effect of over 45% in size
In short: as §2

[5] = qHTS RealTime-Glo MT Cell Viability Assay in HEK293 cells - 16 hour (AID 1224872); note: top concentration of the series differs between compounds; nearly all actives have a fitted effect of over 50% in size
In short: as §1

[6] = qHTS RealTime-Glo MT Cell Viability Assay in HepG2 cells - 8 hour (AID 1224873); note: nearly all actives have a fitted effect of over 55% in size
In short: as §3

[7] = qHTS RealTime-Glo MT Cell Viability Assay in HEK293 cells - 40 hour (AID 1224874); conditions: RealTime-Glo luminescence, hits give low values; note: nearly all actives have a fitted effect of over 50% in size
In short: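 600 cells/well were plated with the nonlytic NanoLuc/prosubstrate reagent, pre-incubated 5 h, then given 23 nL of compound in DMSO. Incubation at 37 C for 40 h, with luminescence from viable-cell-reduced substrate read repeatedly from 0 h.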

[8] = A CellTox Green Cytotoxicity Assay to monitor cytotoxicity in HEK293 cells - 24 hour (AID 1224875); note: series mostly up to about 77 µM; nearly all actives have a fitted effect of over 45% in size
In short: as §2

[9] = A CellTox Green Cytotoxicity Assay to monitor cytotoxicity in HepG2 cells - 16 hour (AID 1224876); note: nearly all actives have a fitted effect of over 45% in size
In short: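 HepG2 cells, 600/well, preincubated 5 h with CellTox Green dye, then exposed to Tox21 compounds in DMSO at 37 C for up to 40 h. Dead-cell DNA fluorescence read at the indicated time point.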

[10] = qHTS RealTime-Glo MT Cell Viability Assay in HepG2 cells - 32 hour (AID 1224877); note: nearly all actives have a fitted effect of over 55% in size
In short: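 Real-time, nonlytic viability: 600 HepG2 cells/well mixed with NanoLuc enzyme plus prosubstrate; 5 h settle, compound (DMSO) added by pintool; luminescence monitored over 40 h at 37 C.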
% is set by controls: 0 for no effect and ±100 for the full control effect.

CCCCCCCOC(C)=O
inactive: outcome [1] | outcome [2] | outcome [3] | Potency [4] | outcome [5] | outcome [6] | max response [7] -2.34% | Potency [8] | Potency [9]

CC(O)C(CO)C(C)O (configuration not stated)
inactive: outcome [1] | outcome [2] | outcome [3] | Potency [4] | outcome [5] | outcome [6] | max response [7] -0.0675% | Potency [8] | Potency [9]

CC12CCCC=C1C(=O)OC2=O (configuration not stated)
inactive: outcome [1] | outcome [2] | outcome [3] | Potency [4] | outcome [5] | outcome [6] | max response [7] 7.32% | Potency [8] | Potency [9]

O=Cc1ccccc1S(=O)(=O)O
inactive: outcome [1] | outcome [2] | outcome [3] | Potency [4] | outcome [5] | outcome [6] | max response [7] 7.86% | Potency [8] | Potency [9]

C/C=C(\C)C(=O)OC/C=C(\C)CCC=C(C)C
inactive: outcome [1] | outcome [2] | outcome [3] | Potency [4] | outcome [5] | outcome [6] | max response [7] 7.26% | Potency [8] | Potency [9]

CCO/C=C1\N=C(c2ccccc2)OC1=O
inactive: outcome [1] | outcome [2] | outcome [3] | Potency [4] | outcome [5] | outcome [6] | max response [7] 18.4% | Potency [8] | Potency [9]

CCCOc1ccc(C(=O)OCCN(CC)CC)cc1N
inactive: outcome [1] | outcome [2] | outcome [3] | Potency [4] | outcome [5] | outcome [6] | max response [7] 0.981% | Potency [8] | Potency [9]

CCN1CCN(C(=O)N[C@@H](C(=O)N[C@@H]2C(=O)N3[C@@H]2SC(C)(C)[C@H]3C(=O)O)c2ccccc2)C(=O)C1=O
inactive: outcome [1] | outcome [2] | outcome [3] | Potency [4] | outcome [5] | outcome [6] | max response [7] 1.08% | Potency [8] | Potency [9]

CCCc1ccc(O)c(OC)c1
inactive: outcome [1] | outcome [2] | outcome [3] | Potency [4] | outcome [5] | outcome [6] | max response [7] 6.36% | Potency [8] | Potency [9]

CC(C)=CCC/C(C)=C\C#N
inactive: outcome [1] | outcome [2] | outcome [3] | Potency [4] | outcome [5] | outcome [6] | max response [7] 15.8% | Potency [8] | Potency [9]

C=CC(=O)CC
inactive: outcome [1] | outcome [2] | outcome [3] | Potency [4] | outcome [5] | outcome [6] | max response [7] 0.33% | Potency [8] | Potency [9] | outcome [10]

CCCCc1ccc(Cl)cc1
inactive: outcome [1] | outcome [2] | outcome [3] | Potency [4] | outcome [5] | outcome [6] | max response [7] 8.05% | Potency [8] | Potency [9]

COc1ccc2cc(CCC(C)=O)ccc2c1
inactive: outcome [1] | outcome [2] | outcome [3] | Potency [4] | outcome [5] | outcome [6] | max response [7] -11.3% | Potency [8] | Potency [9]

O=C(O)Cc1ccccc1Oc1ccc(Cl)cc1Cl
inactive: outcome [1] | outcome [2] | outcome [3] | Potency [4] | outcome [5] | outcome [6] | max response [7] 4.29% | Potency [8] | Potency [9]

C[C@H]1COc2c(C3(N)CC3)c(F)cc3c(=O)c(C(=O)O)cn1c23
inactive: outcome [1] | outcome [2] | outcome [3] | Potency [4] | outcome [5] | outcome [6] | max response [7] 1.9% | Potency [8] | Potency [9]

CCOC(=O)c1ccc(N(C)C)cc1
inactive: outcome [1] | outcome [2] | outcome [3] | Potency [4] | outcome [5] | outcome [6] | max response [7] -8.74% | Potency [8] | Potency [9]

NNC(=O)OCc1ccccc1
inactive: outcome [1] | outcome [2] | outcome [3] | Potency [4] | outcome [5] | outcome [6] | max response [7] -4.79% | Potency [8] | Potency [9]

CC(C)(O)c1ccc(C(C)(C)O)cc1
inactive: outcome [1] | outcome [2] | outcome [3] | Potency [4] | outcome [5] | outcome [6] | max response [7] 0.887% | Potency [8] | Potency [9]

CCOCCOCCOC(C)=O
inactive: outcome [1] | outcome [2] | outcome [3] | Potency [4] | outcome [5] | outcome [6] | max response [7] 7.47% | Potency [8] | Potency [9]

CC(C)(C)NCC(O)COc1cccc2c1CCC(=O)N2 (configuration not stated)
inactive: outcome [1] | outcome [2] | outcome [3] | Potency [4] | outcome [5] | outcome [6] | max response [7] 5.27% | Potency [8] | Potency [9]

Cc1ccc(N)nc1
inactive: outcome [1] | outcome [2] | outcome [3] | Potency [4] | outcome [5] | outcome [6] | max response [7] 0.353% | Potency [8] | Potency [9]

CCOc1ccccc1OCCN[C@H](C)Cc1ccc(OC)c(S(N)(=O)=O)c1
inactive: outcome [1] | outcome [2] | outcome [3] | Potency [4] | outcome [5] | outcome [6] | max response [7] -2.4% | Potency [8] | Potency [9]

O=S(=O)(O)c1ccc(Cl)cc1
inactive: outcome [1] | outcome [2] | outcome [3] | Potency [4] | outcome [5] | outcome [6] | max response [7] 0.949% | Potency [8] | Potency [9]

OCCC(F)(F)C(F)(F)C(F)(F)C(F)(F)C(F)(F)C(F)(F)F
inactive: outcome [1] | outcome [2] | outcome [3] | Potency [4] | outcome [5] | outcome [6] | max response [7] -4.06% | Potency [8] | Potency [9] | outcome [10]

CC1(C)CC(N)CC(C)(C)N1
inactive: outcome [1] | outcome [2] | outcome [3] | Potency [4] | outcome [5] | outcome [6] | max response [7] 16.7% | Potency [8] | Potency [9]
